Assay [1] in a line: qHTS of pediatric cancer cell lines to identify multiple opportunities for drug repurposing: Confirmatory screen for SJ-GBM2 cells (AID 1347116). Further: nearly all actives have a fitted effect of over 60% in size. Further: potency means the concentration at half of the fitted maximal effect. A digest of the protocol: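 Viability measured as metabolically active cells via CellTiter-Glo luminescence following 48 hours of compound exposure, 11-point dilutions in confirmatory testing. 500-1,000 cells/well plated 5 hours before dosing; controls were DMSO and 2.3 µM bortezomib.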
In general terms: qHTS replaces the single test concentration by a dilution series.

The nature of assay [2]: qHTS of pediatric cancer cell lines to identify multiple opportunities for drug repurposing: Confirmatory screen for BT-37 cells (AID 1347117). Further: nearly all actives have a fitted effect of over 55% in size. Further: potency means the concentration at half of the fitted maximal effect. In short, it runs like this: (§1)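 Cells (500-1,000/well) rested 5 h, then received compounds for 48 h; metabolically active cells were measured by CellTiter-Glo luminescence. Final concentrations spanned up to 46 µM (MIPE, 11-point) or 0.59 nM-46 µM (NPC, 8-point) in primary screens, 11-point in follow-ups.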

Assay [3] in a line: qHTS of pediatric cancer cell lines to identify multiple opportunities for drug repurposing: Confirmatory screen for TC32 cells (AID 1347118).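 Further: cells exposed to compound for 48 h before the read; nearly all actives have a fitted effect of over 65% in size.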 Further: potency means the concentration at half of the fitted maximal effect. In short, it runs like this:
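Luminescent ATP read-out (CellTiter-Glo) of metabolically active TC32 cells after 48 h exposure. Concentration-response curves came from 11-point (MIPE, 0.78 nM–46 µM) or 8-point (NPC, 0.59 nM–46 µM) primary titrations; follow-up used 11 points.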

Assay [4] can be described thus: qHTS of pediatric cancer cell lines to identify multiple opportunities for drug repurposing: Confirmatory screen for control Hh wild type fibroblast cells (AID 1347121). Further: nearly all actives have a fitted effect of over 70% in size. Further: potency means the concentration at half of the fitted maximal effect. A digest of the protocol: as §1
The nature of assay [5]: qHTS of pediatric cancer cell lines to identify multiple opportunities for drug repurposing: Confirmatory screen for U-2 OS cells (AID 1347122). Further: nearly all actives have a fitted effect of over 65% in size. Further: potency means the concentration at half of the fitted maximal effect. In short, it runs like this:
as §1

Assay [6] is described as follows: qHTS of pediatric cancer cell lines to identify multiple opportunities for drug repurposing: Confirmatory screen for RD cells (AID 1347124).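 Further: cells exposed to compound for 48 h before viability readout; nearly all actives have a fitted effect of over 65% in size.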 Further: potency means the concentration at half of the fitted maximal effect. A digest of the protocol: as §1
Assay [7] can be described thus: qHTS of pediatric cancer cell lines to identify multiple opportunities for drug repurposing: Confirmatory screen for Rh18 cells (AID 1347125). Further: nearly all actives have a fitted effect of over 55% in size. Further: potency means the concentration at half of the fitted maximal effect. In short, it runs like this:
as §1

Assay [8] in a line: qHTS of pediatric cancer cell lines to identify multiple opportunities for drug repurposing: Confirmatory screen for Rh30 cells (AID 1347126). Further: nearly all actives have a fitted effect of over 55% in size. Further: potency means the concentration at half of the fitted maximal effect. In short, it runs like this: as §1
Assay [9] is described as follows: qHTS of pediatric cancer cell lines to identify multiple opportunities for drug repurposing: Confirmatory screen for OHS-50 cells (AID 1347128).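 Further: compound exposure lasted 48 h at 37 degrees C; nearly all actives have a fitted effect of over 55% in size.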 Further: potency means the concentration at half of the fitted maximal effect. A digest of the protocol:
as §1

Assay [10] can be described thus: qHTS of pediatric cancer cell lines to identify multiple opportunities for drug repurposing: Confirmatory screen for SK-N-SH cells (AID 1347129).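 Further: cells exposed to compound for 48 h before viability read; nearly all actives have a fitted effect of over 60% in size.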 Further: potency means the concentration at half of the fitted maximal effect. In short, it runs like this: as §1
The target of assay [11] is N-terminal Xaa-Pro-Lys N-methyltransferase 1 (Homo sapiens) (UniProt Q9BV86). Description: qHTS Assay for Inhibitors of N-terminal methyltransferase 1 (NTMT1): LOPAC validation of the NTMT1 SAHH-coupled ThioGlo3 Assay (AID 1347143).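 Further: SAH from peptide methylation measured as thiol fluorescence via SAHH coupling and ThioGlo3; nearly all actives have a fitted effect of over 70% in size.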 In short, it runs like this:
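NTMT1 125nM + cpds (various conc.), 1 min RT; add SAM 100uM/SAHH 10uM/ThioGlo3 15uM (addition mix). SAHH-coupled thiol detection, Ex340/Em450, t0 and 30 min RT; signal normalized to background. LOPAC 1280-cpd pilot.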

Assay [12] relates to Zika virus NS2B-NS3 protease (unlinked). Description: Optimization of GU AMC qHTS for Zika virus inhibitors: Unlinked NS2B-NS3 protease assay (AID 1347151). Further: series mostly up to about 52 µM; nearly all actives have a fitted effect of over 80% in size. In short, it runs like this:
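Fluorescence read-out (340 nm ex / 450 nm em) of AMC peptide cleavage, taken immediately and after 15 min at room temperature (~20% conversion). Enzyme was the unlinked NS2B–NS3 complex at 25 nM in Tris pH 8.0 buffer.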

Assay [13] has as its system Zika virus NS2B-NS3 protease. Description: Primary screen GU AMC qHTS for Zika virus inhibitors (AID 1347154). Further: nearly all actives have a fitted effect of over 70% in size. Further: potency means the concentration at half of the fitted maximal effect. A digest of the protocol: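 Fluorogenic AMC-substrate cleavage by noncovalent NS2B-NS3 protease complex (25 nM, pH 8.0 Tris buffer with Tween 20) followed for 15 minutes at room temperature (~20% conversion). Percent inhibition from ex340/em450 signal change, fitted by 4-parameter Hill equation.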

Assay [14] relates to Zika virus NS2B-NS3 protease (unlinked complex). Description: Primary screen GU Rhodamine qHTS for Zika virus inhibitors: Unlinked NS2B-NS3 protease assay (AID 1347159). Further: nearly all actives have a fitted effect of over 60% in size. In short, it runs like this:
(§2)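 Percent inhibition came from the 15-min rise in Rhodamine110 fluorescence (1.5 microM substrate, ~15% conversion), normalized to no-inhibitor and no-enzyme wells and Hill-fitted. Unlinked protease, 25 nM, pH 8.0 Tris buffer; compounds up to 114 microM, 15-min preincubation.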

Assay [15] has as its system Zika virus NS2B-NS3 protease (linked construct). Description: Primary screen NINDS Rhodamine qHTS for Zika virus inhibitors (AID 1347160). Further: nearly all actives have a fitted effect of over 55% in size. As to conditions: outcome: dose series up to 57.1 µM unless noted. In short, it runs like this: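 Rhodamine110-peptide cleavage (1.5 µM substrate) by 25 nM linked NS2B-NS3 enzyme at pH 8.0 (Tris, Tween 20), after 15 min RT preincubation with compounds; 15-min fluorescence change normalized to controls and Hill-fitted.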

A further assay addresses Furin (Homo sapiens) (UniProt P09958). Description: Furin counterscreen qHTS for Zika virus inhibitors (AID 1347149).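 Further: purified recombinant full-length human furin enzyme at 5 nM; fluorescence gain from furin cutting a BOC-RVRR-AMC peptide substrate over 15 min; top concentration of the series differs between compounds; nearly all actives have a fitted effect of over 70% in size.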 In short, it runs like this:
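Counterscreen measures cleavage of 2 microM BOC-RVRR-AMC, below its ~15 microM Km, by 5 nM full-length human furin at pH 7.0 after a 15-min compound preincubation. Inhibition derives from the 15-min fluorescence increase at 37C.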
A general note: The purpose of a counterscreen is to sort out artefacts and off-target activity.

Assay [16] in a line: Confirmatory screen GU Rhodamine qHTS for Zika virus inhibitors qHTS (AID 1347157). Further: nearly all actives have a fitted effect of over 70% in size. In short, it runs like this: as §2

The source of these data is PubChem BioAssay (NCATS).

Several values for one entry are separate records, joined by “and”; a condition that tells them apart may be missing. Identical values can stand only once. Records with an inconclusive call do not appear. Activity calls are given as the source filed them. The call rests on the fitted dose curve; in most records, active means well fitted curve in the direction sought with a large enough effect; inconclusive means small, poorly fitted or top-dose-only effect, or another doubt; inactive means no such curve, though single readings can be large; an effect the other way counts as inactive or inconclusive.

N-terminal Xaa-Pro-Lys N-methyltransferase 1 (Homo sapiens), sequence (Q9BV86 whole entry, looked up): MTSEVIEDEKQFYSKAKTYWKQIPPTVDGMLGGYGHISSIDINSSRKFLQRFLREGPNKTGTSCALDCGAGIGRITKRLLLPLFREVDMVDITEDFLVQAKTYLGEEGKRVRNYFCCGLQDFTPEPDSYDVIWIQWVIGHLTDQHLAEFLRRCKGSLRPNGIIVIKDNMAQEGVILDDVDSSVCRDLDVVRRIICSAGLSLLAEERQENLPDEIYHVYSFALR
Furin (Homo sapiens), sequence (P09958 whole entry, looked up): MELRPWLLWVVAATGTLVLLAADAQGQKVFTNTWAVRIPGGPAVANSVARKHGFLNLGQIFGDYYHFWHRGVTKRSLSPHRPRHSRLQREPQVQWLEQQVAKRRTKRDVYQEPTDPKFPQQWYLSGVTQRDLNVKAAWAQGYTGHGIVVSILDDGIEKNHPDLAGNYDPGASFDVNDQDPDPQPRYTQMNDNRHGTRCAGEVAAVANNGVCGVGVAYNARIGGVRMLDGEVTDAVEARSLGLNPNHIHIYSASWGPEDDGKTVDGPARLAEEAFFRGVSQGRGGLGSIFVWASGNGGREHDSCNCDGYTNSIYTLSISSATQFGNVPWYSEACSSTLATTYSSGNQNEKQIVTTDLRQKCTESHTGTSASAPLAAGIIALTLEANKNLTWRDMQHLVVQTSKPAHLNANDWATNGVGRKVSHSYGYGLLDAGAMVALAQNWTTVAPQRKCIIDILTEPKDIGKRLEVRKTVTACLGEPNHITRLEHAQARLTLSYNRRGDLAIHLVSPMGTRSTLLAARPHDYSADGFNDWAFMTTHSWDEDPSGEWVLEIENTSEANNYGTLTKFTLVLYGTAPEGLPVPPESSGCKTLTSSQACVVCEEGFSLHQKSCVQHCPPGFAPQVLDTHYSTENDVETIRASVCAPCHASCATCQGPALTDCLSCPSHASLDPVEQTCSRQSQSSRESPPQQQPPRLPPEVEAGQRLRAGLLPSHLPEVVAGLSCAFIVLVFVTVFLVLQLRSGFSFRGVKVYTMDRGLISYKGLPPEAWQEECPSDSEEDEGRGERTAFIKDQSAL

As for `CNS(=O)(=O)CCc1ccc2[nH]cc(C3CCN(C)CC3)c2c1`, the Potency result in assay [1], in assay [2], in [4], in assay [5], in assay [6] and in assay [7] was “inactive” each time. Further, the Potency entry in assay [8], in assay [9], in assay [10], in assay [11], in assay [12] and in assay [13] was “inactive” in each case. Moreover, in assay [14], the Potency result is “inactive”. Moreover, in [3], the Potency was 13.1 µM (active). Further, the outcome in [15] was inactive.

Regarding `CCc1c2c(nc3ccc(OC(=O)N4CCC(N5CCCCC5)CC4)cc13)-c1cc3c(c(=O)n1C2)COC(=O)[C@]3(O)CC`, the Potency was 928 nM (active) in assay [2]; 0.465 µM (active) in assay [3]; 16500 nM (active) in assay [7]; 5850 nM (active) in [8]; 2610 nM (active) in assay [9]; 5730 nM (active) in assay [13]. Also, in [4], the Potency result is “inactive”.

Take `CCCCOc1ccc(CC(=O)NO)cc1`: the Potency result in assay [1], in [4], in assay [5], in assay [6], in assay [9] and in [10] was “inactive” each time. The Potency result in [13] was “inactive”.

Regarding `Cc1cccc(N(C)C(=S)Oc2ccc3ccccc3c2)c1`, the Potency result in assay [1], in assay [2], in assay [4], in [6], in [7] and in assay [8] was “inactive” each time. For the same compound, the Potency entry in assay [9], in assay [10] and in assay [13] was “inactive” in each case.

Take `Nc1[nH]c(=O)ncc1F`: the Potency result in assay [2], in [3], in assay [4], in [5], in assay [6] and in assay [7] was “inactive” throughout. The Potency entry in [8], in [9], in assay [10] and in [13] was “inactive” each time.

For the compound `COc1ccc(-c2ccc3cc(C(=O)O)ccc3c2)cc1C12CC3CC(CC(C3)C1)C2`, the Potency in assay [2] was 7370 nM (active); in [3], 2.08 µM (active); in assay [5], 82.7 nM (active). In addition, the Potency result (in assay [4]; in assay [7]; in assay [10]; in the assay with Furin (Homo sapiens); in assay [13]) was “inactive” throughout. Besides, the result in assay [16] was inactive.

Consider `CN1CCCC(n2nc(Cc3ccc(Cl)cc3)c3ccccc3c2=O)CC1` (stereo unspecified), for which the Potency in assay [2] is 23300 nM (active); in assay [3] it was 26.1 µM (active); in [10], 20900 nM (active). In addition, the Potency result in assay [4], in assay [5], in assay [8] and in assay [13] was “inactive” throughout.

In the case of `O=NN(CCCl)C(=O)NC1CCCCC1`, the Potency entry in assay [2], in assay [3], in assay [4], in [5], in [6] and in [7] was “inactive” in each case. Also, the Potency entry in assay [8], in assay [9], in assay [10] and in assay [13] was “inactive” each time.

In the case of `CC(C(=O)O)c1ccc2c(c1)CC(=O)c1ccccc1S2` (stereo unspecified), the Potency entry in assay [1], in assay [4], in [5], in assay [6], in assay [7] and in assay [8] was “inactive” each time. For the same compound, the Potency entry in assay [9], in [10], in [13] and in [14] was “inactive” in each case. Besides, the compound was called inactive in assay [15].

As for `CC(C)C[C@H](NC(=O)[C@H](CCc1ccccc1)NC(=O)CN1CCOCC1)C(=O)N[C@@H](Cc1ccccc1)C(=O)N[C@@H](CC(C)C)C(=O)[C@@]1(C)CO1`, the Potency in assay [1] is 73.7 nM (active); in assay [2] it was 92.8 nM (active); in assay [3] it was 0.0233 µM (active); in [4] it was 737 nM (active); in [7] it was 46.5 nM (active); in assay [8] it was 117 nM (active). Further, the Potency in assay [9] was 208 nM (active); in assay [10], 209 nM (active). In addition, the Potency result in [13] is “inactive”.

In the case of `C[C@@H](CN1CC(=O)NC(=O)C1)N1CC(=O)NC(=O)C1`, the Potency entry in assay [1], in assay [2], in assay [3], in assay [4], in assay [5] and in [6] was “inactive” each time. The Potency result in assay [7], in [8], in assay [9], in assay [10] and in [13] was “inactive” each time.

As for `O=C(NCC1CN(c2ccc(N3CCOCC3=O)cc2)C(=O)O1)c1ccc(Cl)s1` (stereo unspecified), the Potency entry in [1], in assay [4], in assay [5], in assay [6], in assay [7] and in [8] was “inactive” each time. Further, the Potency entry in assay [10], in [13] and in [14] was “inactive” throughout. In assay [3], the Potency is 2.61 µM (active). Besides, the outcome in [15] was inactive.

`C[C@@H]1C[C@H]2[C@@H]3CCC4=CC(=O)C=C[C@]4(C)[C@@]3(Cl)[C@@H](O)C[C@]2(C)[C@@]1(OC(=O)c1ccco1)C(=O)CCl`: the Potency is 369 nM (active) in [2]; 0.928 µM (active) in assay [3]; 3290 nM (active) in assay [5]; 20800 nM (active) in assay [7]; 11700 nM (active) in assay [9]; 14800 nM (active) in assay [10]. For the same compound, the Potency result in [4] and in assay [13] was “inactive” throughout.

As to `N=C(N)c1ccc(OCCCCCOc2ccc(C(=N)N)cc2)cc1`, the Potency entry in [1], in assay [7], in assay [9], in assay [10] and in assay [13] was “inactive” in each case.

Consider `Nc1nc(F)nc2c1ncn2[C@@H]1O[C@H](CO)[C@@H](O)[C@@H]1O`, for which the Potency in assay [1] is 1650 nM (active); in assay [2] it was 14.7 µM (active) and 414 nM (active); in [3], 18.5 µM (active) and 737 nM (active); in assay [5] it was 1470 nM (active); in assay [6], 1650 nM (active); in assay [9] it was 414 nM (active). In addition, the Potency result in assay [4], in assay [13] and in assay [14] was “inactive” in each case. In addition, the outcome in [15] was inactive.

On to `CC(C)NCC(O)c1ccc(NS(C)(=O)=O)cc1` (stereo unspecified), for which the Potency entry in [1], in [2], in assay [3], in assay [4], in assay [5] and in assay [6] was “inactive” in each case. The Potency result in assay [7], in assay [9], in assay [10], in assay [11], in assay [12] and in assay [13] was “inactive” in each case.

For the compound `CCOC(=O)[C@H](CCc1ccccc1)N[C@H]1CS[C@H](c2cccs2)CN(CC(=O)O)C1=O`, the Potency entry in [1], in assay [2], in assay [4], in assay [5], in assay [6] and in assay [7] was “inactive” each time. The Potency result in [8], in assay [10] and in [13] was “inactive” in each case. For the same compound, in assay [3], the Potency was 8.27 µM (active).
